From PubChem BioAssay (NCATS)
Records with an inconclusive call do not appear. Entries that show only a call come without a potency. The source made the active and inactive calls. Calls follow the shape of the dose curve; as a rule, active = well fitted curve in the direction sought with a large enough effect; inconclusive = small, poorly fitted or top-dose-only effect, or another doubt; inactive = no such curve, though single readings can be large; an effect the other way counts as inactive or inconclusive.

Experiments:
[1] = qHTS of pediatric cancer cell lines to identify multiple opportunities for drug repurposing: Primary screen for NB1643 cells (AID 1347099); also: nearly all actives have a fitted effect of over 50% in size
Procedure, shortened: (§1)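 ATP-based luminescence (CellTiter-Glo) quantifies viability after a 48-hour exposure. Compounds are dosed across 8 or 11 final concentrations; DMSO and 2.3 µM bortezomib serve as controls.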

[2] = qHTS of pediatric cancer cell lines to identify multiple opportunities for drug repurposing: Primary screen for LAN-5 cells (AID 1347100)
Procedure, shortened: (§2)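 Cells (500-1,000/well) in growth media were settled 5 h at 37 degrees C, then given compounds for 48 h. Viability was read as CellTiter-Glo luminescence. Primary runs used MIPE at 11 points (0.78 nM-46 µM) and NPC at 8 points (0.59 nM-46 µM); follow-ups used 11 points.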

[3] = qHTS of pediatric cancer cell lines to identify multiple opportunities for drug repurposing: Primary screen for BT-12 cells (AID 1347101); also: nearly all actives have a fitted effect of over 25% in size
Procedure, shortened: (§3)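 Cells (500-1,000/well) rested 5 h, then received compounds for 48 h; metabolically active cells were measured by CellTiter-Glo luminescence. Final concentrations spanned up to 46 µM (MIPE, 11-point) or 0.59 nM-46 µM (NPC, 8-point) in primary screens, 11-point in follow-ups.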

[4] = qHTS of pediatric cancer cell lines to identify multiple opportunities for drug repurposing: Primary screen for OHS-50 cells (AID 1347103); also: nearly all actives have a fitted effect of over 40% in size
Procedure, shortened: as §3

[5] = qHTS of pediatric cancer cell lines to identify multiple opportunities for drug repurposing: Primary screen for RD cells (AID 1347104); also: nearly all actives have a fitted effect of over 55% in size
Procedure, shortened: as §1

[6] = qHTS of pediatric cancer cell lines to identify multiple opportunities for drug repurposing: Primary screen for MG 63 (6-TG R) cells (AID 1347105); also: nearly all actives have a fitted effect of over 50% in size
Procedure, shortened: as §1

[7] = qHTS of pediatric cancer cell lines to identify multiple opportunities for drug repurposing: Primary screen for control Hh wild type fibroblast cells (AID 1347106); also: nearly all actives have a fitted effect of over 55% in size
Procedure, shortened: as §2

[8] = qHTS of pediatric cancer cell lines to identify multiple opportunities for drug repurposing: Primary screen for Rh30 cells (AID 1347107); also: nearly all actives have a fitted effect of over 75% in size
Procedure, shortened: as §2

[9] = qHTS of pediatric cancer cell lines to identify multiple opportunities for drug repurposing: Primary screen for Rh41 cells (AID 1347108); also: nearly all actives have a fitted effect of over 70% in size
Procedure, shortened: as §1

[10] = qHTS of pediatric cancer cell lines to identify multiple opportunities for drug repurposing: Primary screen for Rh18 cells (AID 1347102); also: nearly all actives have a fitted effect of over 65% in size
Procedure, shortened: as §2
Potency is read from the fitted curve at half-maximal effect.

Row | SMILES | Potency [1] | Potency [2] | Potency [3] | Potency [4] | Potency [5] | Potency [6] | Potency [7] | Potency [8] | Potency [9] | Potency [10]
1 | C=CCN1CCc2nc(N)sc2CC1 | inactive | inactive | inactive | inactive | inactive | inactive | inactive | inactive | inactive | –
2 | CC(=O)Nc1ccc(OC(=O)c2ccccc2OC(C)=O)cc1 | inactive | inactive | inactive | inactive | inactive | inactive | inactive | inactive | inactive | –
3 | CCC(CC)(CC(=O)Nc1cccc(/C=C/c2nc(C3CCC3)cs2)c1)C(=O)O | inactive | inactive | inactive | – | – | inactive | inactive | inactive | inactive | inactive
4 | O=C(NC1CCN(CCc2c[nH]c3ccccc23)CC1)c1ccccc1 | inactive | inactive | inactive | – | – | inactive | inactive | inactive | inactive | inactive
5 | CCCCOC(=O)CC(CC(=O)OCCCC)(OC(C)=O)C(=O)OCCCC | inactive | inactive | inactive | – | inactive | inactive | – | inactive | inactive | inactive
6 | CCCCNC(=O)NS(=O)(=O)c1ccc(N)cc1 | inactive | inactive | inactive | inactive | inactive | inactive | inactive | inactive | inactive | –
7 | CCN(CC)CCOC(=O)C(Cc1cccc2ccccc12)CC1CCCO1 (stereo not drawn) | inactive | inactive | inactive | – | – | inactive | inactive | inactive | inactive | inactive
8 | Cl/C(=C\n1cncn1)c1ccc(Cl)cc1Cl | inactive | inactive | inactive | inactive | inactive | – | inactive | – | inactive | –
9 | CC(=O)NC(=O)c1ccccc1O | inactive | inactive | inactive | inactive | inactive | inactive | inactive | inactive | inactive | –
10 | CCNC(=O)/C=C/c1cccc(Br)c1 | inactive | inactive | inactive | – | inactive | inactive | – | inactive | inactive | inactive
11 | CCN(CC)CCOc1ccccc1C(=O)CCc1ccccc1 | inactive | inactive | inactive | – | – | inactive | inactive | inactive | inactive | inactive
12 | Nc1nc(-c2ccccc2)c(Br)c(=O)[nH]1 | inactive | inactive | inactive | inactive | inactive | inactive | inactive | inactive | inactive | –
13 | NC1CCN(c2nc3c(cc2F)c(=O)c(C(=O)O)cn3-c2ccc(F)cc2F)C1 (stereo not drawn) | inactive | inactive | inactive | inactive | inactive | inactive | inactive | inactive | inactive | –
14 | CCN(CC)CCNc1ccc(CO)c2sc3ccccc3c(=O)c12 | 16.8 µM (active) | 13.3 µM (active) | 13.8 µM (active) | 24.6 µM (active) | 23.7 µM (active) | inactive | 18.8 µM (active) | inactive | – | –
15 | O=S(=O)(O)c1ccc(O)cc1 | inactive | inactive | inactive | inactive | inactive | inactive | inactive | – | inactive | –
16 | OC[C@H]1O[C@@H](Oc2ccc(O)cc2)[C@H](O)[C@@H](O)[C@@H]1O | inactive | inactive | inactive | inactive | inactive | inactive | – | inactive | inactive | –
17 | C#C[C@]1(O)CC[C@H]2[C@@H]3CCc4cc(OC)ccc4[C@H]3CC[C@@]21C | inactive | inactive | inactive | – | – | inactive | inactive | inactive | inactive | inactive
18 | COc1cc(C)nc(-n2nc(C)cc2OC)n1 | inactive | inactive | inactive | inactive | inactive | inactive | inactive | inactive | inactive | –
19 | NC(N)=NN=C(/C=C/c1ccc([N+](=O)[O-])o1)/C=C/c1ccc([N+](=O)[O-])o1 | 15 µM (active) | 2.11 µM (active) | 0.978 µM (active) | – | 0.841 µM (active) | – | 21.1 µM (active) | 3.35 µM (active) | 1.19 µM (active) | 1.19 µM (active)
20 | Oc1c(Cl)cc(Cl)c(Cl)c1Cc1c(O)c(Cl)cc(Cl)c1Cl | 5.96 µM (active) | 4.22 µM (active) | 13.8 µM (active) | 6.17 µM (active) | – | 6.68 µM (active) | inactive | inactive | – | –
21 | CC1=C(C(=O)O)N2C(=O)[C@@H](NC(=O)[C@H](N)c3ccccc3)[C@H]2SC1 | inactive | inactive | inactive | inactive | inactive | inactive | inactive | inactive | inactive | –
22 | O=C1C(=O)c2ccccc2C(O)=C1C1CCC(c2ccc(Cl)cc2)CC1 (stereo not drawn) | inactive | inactive | inactive | inactive | inactive | inactive | inactive | inactive | inactive | –
23 | CCCCCCCCCCCCCC(=O)OC(C)C | inactive | inactive | inactive | inactive | inactive | inactive | – | inactive | inactive | –

Row | SMILES | Potency [1] | Potency [2] | Potency [3] | Potency [4] | Potency [5] | Potency [6] | Potency [7] | Potency [8] | Potency [9] | Potency [10]
24 | CC(=C(CCOC(=O)C(C)C)SSC(CCOC(=O)C(C)C)=C(C)N(C=O)Cc1cnc(C)nc1N)N(C=O)Cc1cnc(C)nc1N | inactive | inactive | – | inactive | inactive | inactive | inactive | inactive | inactive | inactive
25 | CCOC(=O)c1ccc(N)cc1 | inactive | inactive | inactive | – | – | inactive | inactive | – | inactive | –
26 | O=C(CCN1CCN2CCCC2C1)N1c2ccccc2Sc2ccc(Cl)cc21 (stereo not drawn) | inactive | inactive | inactive | – | inactive | – | inactive | – | inactive | –
27 | CC(=O)Nc1ccc(CC(=O)O)cc1 | inactive | inactive | – | inactive | inactive | inactive | inactive | inactive | inactive | inactive
28 | CC(=O)Oc1ccc(C)cc1 | inactive | inactive | – | inactive | inactive | inactive | inactive | inactive | inactive | inactive
29 | NS(=O)(=O)c1ccc(Cl)c(S(N)(=O)=O)c1 | inactive | inactive | – | inactive | inactive | inactive | – | inactive | inactive | inactive
30 | C=C[C@H]1CN2CC[C@H]1C[C@@H]2[C@@H](O)c1ccnc2ccc(OC)cc12 | inactive | inactive | inactive | inactive | – | inactive | inactive | – | inactive | –
31 | Cc1cc2c(OCC(CNC(C)(C)C)OC(=O)c3ccccc3)cccc2[nH]1 (stereo not drawn) | inactive | inactive | – | inactive | inactive | inactive | – | inactive | inactive | inactive
32 | CC1(COc2ccc(CC3SC(=O)NC3=O)cc2)CCCCC1 (stereo not drawn) | inactive | inactive | – | 5.5 µM (active) | inactive | inactive | inactive | inactive | inactive | inactive
33 | CCN1CCCC(OC(=O)C(c2ccccc2)c2ccccc2)C1 (stereo not drawn) | inactive | inactive | – | inactive | inactive | inactive | inactive | inactive | inactive | inactive
34 | NC(=S)N/N=C/c1cccnc1 | inactive | inactive | inactive | inactive | – | inactive | inactive | – | inactive | –
35 | CC1CCc2c(N3CCC(O)CC3)c(F)cc3c(=O)c(C(=O)O)cn1c23 (stereo not drawn) | inactive | inactive | – | inactive | inactive | inactive | inactive | inactive | inactive | inactive
36 | Cc1cccc(C)c1NC(=O)CN1CCCCCC1 | inactive | inactive | – | inactive | inactive | inactive | inactive | inactive | inactive | inactive
37 | Cc1nc(-c2ccc(Cl)cc2)oc1COC(C)(C)C(=O)O | inactive | inactive | – | inactive | inactive | inactive | inactive | inactive | inactive | inactive
38 | C[C@@H](O)[C@H]1C(=O)N2C(C(=O)O)=C([C@H]3CCCO3)S[C@H]12 | inactive | inactive | – | inactive | inactive | inactive | inactive | inactive | inactive | inactive
39 | CC(=O)OCC1=C(C(=O)O)N2C(=O)[C@@H](NC(=O)CSc3ccncc3)[C@H]2SC1 | inactive | inactive | – | inactive | inactive | inactive | inactive | inactive | inactive | inactive
40 | C=C1c2cccc(O)c2C(O)=C2C(=O)[C@]3(O)C(O)=C(C(N)=O)C(=O)[C@@H](N(C)C)[C@@H]3[C@@H](O)[C@H]12 | inactive | inactive | – | inactive | inactive | inactive | inactive | – | inactive | inactive
41 | O=C(Nc1cccc(C2=NCCN2)c1)Nc1cccc(C2=NCCN2)c1 | inactive | inactive | – | inactive | inactive | inactive | inactive | inactive | inactive | inactive
42 | c1ccc(-c2nc[nH]c2-c2ccccc2)cc1 | inactive | inactive | inactive | – | – | inactive | inactive | inactive | inactive | –
43 | COc1ccc(CN(CCN(C)C)c2ncccn2)cc1 | inactive | inactive | – | inactive | inactive | inactive | inactive | inactive | inactive | inactive
44 | CCNC(=O)NCc1cccc(Cl)c1 | inactive | inactive | – | inactive | inactive | inactive | inactive | inactive | inactive | inactive
45 | O=C(O)CCNC(=O)c1ccccc1 | inactive | inactive | – | inactive | inactive | inactive | inactive | inactive | inactive | inactive
46 | Cc1ccc(-c2ncc(Cl)cc2-c2ccc(S(C)(=O)=O)cc2)cn1 | inactive | inactive | – | inactive | inactive | inactive | inactive | inactive | inactive | inactive
